Screening results (PubChem BioAssay)
A selection: hits, their analogues and other compounds. The true share with any hit is near 2.4%.
HepG2 viability – qHTS for Inhibitors of TGF-b: Cytotox Counterscreen; HepG2 CAGA-GFP viability, ATP luminescence, 18 h; Potency, µM (doses to about 46.1 µM), for the others: top-dose activity change, negative = cytotoxicity, actives largely listed as cytotoxic; hit rate 0.76% among 410,000
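CellTiter-Glo luminescence gave cytotoxicity after 18 hours at 37 degrees C. The cells were HepG2 CAGA-GFP in 1% FBS DMEM, stimulated with 500 pg/mL TGF-beta after compound addition. %Activity was normalised to no-cell wells (complete cell-killing) and DMSO (no toxicity), and curves were fitted and classified.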
ATXN2 expr inh – Primary qHTS for Inhibitors of ATXN expression; HEK-293 ATXN2-luciferase reporter, luminescence, 24 h; hit rate 0.72% among 360,000; AID 1745845, 2022; Potency, µM (series often up to 57 µM), without a hit: top-dose activity change, negative = inhibition, usual class: inhibitors; also: % is scaled to controls: 0 for no effect and ±100 for the full control effect; nearly all actives have a fitted effect of over 55% in size
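qHTS (up to 57 uM final) was run with 24 h compound exposure of reporter cells at 37 °C. Each well was multiplexed: SteadyGlo luminescence measured ATXN2-luciferase expression after a fluorogenic Gly-Phe-AFC viability readout (25 uM final).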
S2 tox – Viability Counterscreen for Primary qHTS for Inhibitors of ATXN expression; hit rate 0.49% among 400,000; S2 cells (HEK-293 line with an ATXN2-luciferase reporter) viability, CellTiter-Fluor protease fluorescence, 24 h; Potency, µM (top dose mostly 56.7 µM), hits mostly cytotoxic; AID 651635, 2014; also: nearly all actives have a fitted effect of over 40% in size
Anesthetic bind – qHTS Assay for Identification of Novel General Anesthetics; Ferritin light chain (Equus caballus), P02791; apoferritin/1-aminoanthracene competitive binding, fluorescence; Potency, µM (top dose mostly 77.5 µM), without a hit: at the highest dose activity change, negative = displacement, most hits filed as inhibitors; hit rate 0.074% among 350,000; AID 485281, 2010; also: % is scaled to controls: 0 for no effect and ±100 for the full control effect; nearly all actives have a fitted effect of over 20% in size
Target sequence (P02791 2-175 limits assumed): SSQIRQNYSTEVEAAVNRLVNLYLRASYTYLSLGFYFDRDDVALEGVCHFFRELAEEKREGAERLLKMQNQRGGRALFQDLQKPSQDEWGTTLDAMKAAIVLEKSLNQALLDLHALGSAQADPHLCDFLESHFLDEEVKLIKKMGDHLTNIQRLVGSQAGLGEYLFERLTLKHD
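Apoferritin-based anesthetic binding model; compound displacement of fluorescent 1-AMA measured as endpoint fluorescence after 10 minutes at room temperature, scaled to free-ligand and complex controls.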
TGFb SMAD3 inh – qHTS for Inhibitors of TGF-b; HepG2 CAGA-GFP TGF-b/SMAD3 reporter, GFP fluorescence, 18 h; TGF-beta stimulated, 500 pg/mL final; Potency, µM (highest dose often 46.1 µM), for the others: top-dose activity, negative = inhibition, hits mostly inhibitors; AID 588855, 2011; hit rate 1.2% among 410,000; also: % is scaled to controls: 0 for no effect and ±100 for the full control effect; nearly all actives have a fitted effect of over 65% in size
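Read-out: total well GFP (ex488/em500-530) summed from mean per-cell fluorescence. Cells: HEPG2 CAGA-GFP, 1% FBS DMEM, 18 h at 37 degrees C with 500 pg/mL final TGF-beta. Unstimulated wells served as the full-inhibition control; stimulated DMSO wells = 0%.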
An asterisk follows results filed as active; i = inactive; ? = inconclusive; . = no result given; ! = not active in a repeat; [ ] = remark or other dose. Calls follow the shape of the dose curve; as a rule, active = well fitted curve in the direction sought with a large enough effect; inconclusive = small, poorly fitted or top-dose-only effect, or another doubt; inactive = no such curve, though single readings can be large; an effect the other way counts as inactive or inconclusive. Potency is read from the fitted curve at half-maximal effect.

SMILES	HepG2 viability	ATXN2 expr inh	S2 tox	Anesthetic bind	TGFb SMAD3 inh
Cc1cc(/C=C\c2ccc3cc(N(C)C)ccc3[n+]2C)c(C)n1-c1ccccc1	-25%	1µM*	4µM*	1%[29.3 µM]	?
COC(=O)c1cccc(Cn2cc([N+](=O)[O-])cn2)c1	.	.	.	-16%	.
Cc1ccc2occ(CC(=O)N(Cc3ccc(Cl)cc3)Cc3ccco3)c2c1	-21%	-23%	i	158%	16µM*
O=C(CCCN1C(=O)/C(=C/c2ccccc2Cl)SC1=S)NNC(=O)c1ccc(Cl)cc1Cl	-2%	2.5µM*	i	2%	-2%
CC[C@H](CO)Nc1nc(Nc2cccc(Cl)c2)c2ncn(C(C)C)c2n1	-50%	?	16µM*	-16%	20µM*
N#Cc1ccc(C(=O)NCC(c2ccco2)N2CCCCC2)cc1 (stereo not drawn)	3%	4%	i	-8%	-6%
CC1CN(C(=O)COC(=O)c2ccc(N)c([N+](=O)[O-])c2)CC(C)O1 (stereo not drawn)	-74%	7%	?	-3%	4%
COc1ccc(CN2C[C@H]3CON(C)[C@H]3C[C@H]2c2ccc(-c3ccccc3)cc2)cc1	-25%	-13%	i	.	11µM*
COc1ccc(-c2cn3c(n2)sc2cc(C(=O)NCCCc4ccccc4)ccc23)cc1	-27%	.	.	-5%	-9%
CC(=O)N(c1ccc(Cl)cc1)c1cn(C(C)=O)c2ccccc12	-11%	-9%	i	-7%	-9%
NC(=O)Nc1ccc(/C=C2\C=Cc3ccccc32)cc1	-49%	.	.	.	?
COc1ccccc1C(=O)NC(CCSC)C(=O)OCC(=O)N1CCN(S(=O)(=O)c2ccc(C)cc2)CC1 (stereo not drawn)	-29%	2%	i	.	-32%
O=C(CCc1nnc2n(Cc3ccccc3Cl)c(=O)c3ccccc3n12)Nc1ccccc1	-5%	.	.	-5%	0%
Cc1ccc(S(=O)(=O)N2CC3(O)CN(C(=O)OC(C)C)N(C(=O)OC(C)C)CC3(OC(=O)NCc3ccccc3F)C2)cc1 (stereo not drawn)	-31%	0%	22µM*	.	?
COc1ccc(C)cc1NC(=O)CSc1nc(=O)n(Cc2ccccn2)c2c1CCC2	-32%	-16%	i	-17%	8.9µM*
COC(=O)CN1C(=O)[C@@H]2[C@H](C1=O)[C@@H]1CC(C(=O)OC)=C[C@@H](C(=O)OC)C3C1=C(C(=O)[C@]3(C)NC(=O)c1ccccc1)[C@@H]2C (stereo partly drawn)	-21%	.	.	-1%	-18%
Cc1[nH]c2ccccc2c1/C=N/n1cnnc1	1%	3%	i	-5%	18%
COc1ccc(CCNCC(O)COc2cccc(Br)c2)cc1 (stereo not drawn)	13µM*	?	i	?	-37%
COCCNC(=O)c1cc2c(Cl)nc3ccc(C)cc3c2s1	-6%	.	.	-9%	12%
CC1=C(C(=O)OCc2ccc3nsnc3c2)N2C(=O)[C@@H](NC(=O)OCc3ccc4nsnc4c3)[C@H]2SC1	-3%	.	.	.	?
Cc1ccc(/C=C2\SC(=S)N(CCCC(=O)Nc3cccnc3)C2=O)cc1	-1%	3.5µM*	?	-14%	-17%
CCN1CCN(CCNC(=O)c2ccc(/C=C3\Sc4ccccc4N(Cc4ccccc4F)C3=O)cc2)CC1	14µM*	?	i	-17%	?
CCCOc1cc(C)c(S(=O)(=O)NC2CC(C)(C)NC(C)(C)C2)cc1C	11µM*	2%	i	-12%	?
CCOc1cc(N2CCOCC2)c(OCC)cc1NS(=O)(=O)c1ccc2c(c1)CC(=O)N2	-5%	.	i	.	-1%
COc1ccc(/C=N/NC(=O)c2ccco2)cc1Cn1nc(C)cc1C	2%	14%	i	-18%	10%
SMILES	HepG2 viability	ATXN2 expr inh	S2 tox	Anesthetic bind	TGFb SMAD3 inh
COc1cc2c(cc1OC)C(c1ccc(-c3ccc(Cl)c(Cl)c3)o1)=NCC2	11µM*!	?	i	?	11µM*
CCCCCN=Cc1c(C)[nH]n(-c2nc3ccccc3s2)c1=O	1.4µM*	13µM*	i	-23%	-15%
Oc1c(C(Nc2ccccn2)c2cccnc2)cc(Cl)c2cccnc12 (stereo not drawn)	-16%	22µM*	i	3%	0%
Oc1cccc(C(Nc2nccs2)c2ccc3cccnc3c2O)c1 (stereo not drawn)	-26%	?	i	-13%	14µM*
COc1ccc(S(=O)(=O)NCCCC(=O)Nc2ccc(Sc3ccc(N)cc3)cc2)cc1	.	.	.	5%	.
CCC(=O)Nc1cc2[nH]c(=O)cc(C)c2cc1C	-5%	-18%	.	-5%	20%
O=C(Nc1cccnc1Cl)c1cnn2c1NC(=C1CC1)C=C2C(F)F	10%	.	.	.	-2%
Oc1c(N=Nc2ccccc2)sc2ccccc12	-71%	.	i	7%	-25%
CCOC(=O)[C@]12CCC=C1N(Cc1ccc(Cl)cc1Cl)C(=O)[C@H](CC(=O)N1CCN(C(=O)c3ccco3)CC1)C2	.	0%	i	.	.
O=C(N/N=C1/C[C@@H](O)[C@@H](O)[C@@H]2[C@@H]3C(=O)N(c4cccc(Oc5ccccc5)c4)C(=O)[C@H]3CC[C@H]12)OCc1ccccc1	.	.	.	2%[15.3 µM]	.
COc1ccc(C(=O)CSc2ccccc2C(=O)O)cc1	-21%	.	i	-6%	-14%
COc1ccc(OC)c(NC(=O)CSc2c3c(nc4ccccc24)CCCC3)c1	13µM*	?	.	?	?
COc1ccc(OC/C(O)=C(\C#N)c2nc3ccccc3[nH]2)cc1	-2%	-31%	i	5%	9%
COc1ccc(C(=O)C(CN2CCCC2)c2ccccc2)cc1 (stereo not drawn)	32µM*	?	.	-22%	11µM*
CN(CC(=O)Nc1cccc(F)c1)C(=O)c1cn(-c2ccccc2)nc1-c1ccc(F)cc1	-48%	.	?	.	22µM*
CNc1nc(C#N)nc(Nc2ccccc2)n1	.	.	.	-9%	.
Cc1ccc(C(=O)C2OC(=O)C(C)(C)C(=O)C2(C)C)cc1 (stereo not drawn)	0%	2%	?	6.3µM*	-3%
